# From PubChem BioAssay (Tox21)
# Results filed as inconclusive are left out. The source made the active and inactive calls. Calls follow the shape of the dose curve; as a rule, active = well fitted cell-killing curve with a large enough effect in the repeat runs; inconclusive = weak or mixed curves, or effect the other way; inactive = flat fitted curve, though single readings scatter.
# Assay: qHTS assay to identify small molecule antagonists of the retinoid acid receptor (RAR) signaling pathway - cell viability counter screen (AID 1159551); also: nearly all actives have a fitted effect of over 35% in size
# Conditions: C3RL4 cells viability, ATP luminescence (CellTiter-Glo), 6 h; series mostly up to 92.4 µM
# Source text: U.S. Tox21 Program National Center for Advancing Translational Sciences [NCATS] NIH Chemical Genomics Center [NCGC] U.S. Environmental Protection Agency [EPA] National Institutes of Environmental Health Sciences [NIEHS] National Toxicology Program [NTP] U.S. Food and Drug Administration [FDA] Tox21 Assay Overview: All-trans Retinoic acid (atRA) is the potent natural metabolite of retinol and plays an important role in normal embryonic development and maintenance of cellular phenotype in adult animals. atRA is the activating ligand for the retinoic acid receptors (RARs) which form heterodimers with retinoid X receptors (RXRs) on the retinoic acid response element (RARE). Through activation of the RAR/RXRs nuclear receptors, atRA regulates the transcription of a large number of protein-coding genes and regulatory RNAs. Intracellular levels of atRA are controlled by the retinol signaling pathway (RSP) that regulates the biosynthesis and catabolism of atRA to maintain physiological levels. Chemicals that interfere with the RSP can cause abnormal intracellular levels of atRA and therefore are potential developmental toxicants. To assess compounds for the potential adverse effect on embryonic development through interfering with retinol signaling, a cell-based RARE luciferase reporter gene assay was used. C3RL4 cell line (OARSA/CFSAN/FDA, Laurel, MD) was used to screen Tox21 10K compound library for identifying inhibitors of the RSP. Also cytotoxicity was assessed by determining the viability of cells based on the quantitation of ATP.
# Tox21 Assay Protocol Summary: C3RL4 cells were seeded at 1,000/well in 4 uL of assay medium into white solid 1,536-well tissue culture plates (Greiner Bio-One North America Inc. Monroe, NC) using a Multidrop Combi (Thermo Scientific, Waltham, MA) dispenser. After incubation at 37 C and 5% CO2 for an overnight, 23 nL of compounds dissolved in DMSO, positive control or DMSO only were transferred by a Pintool station (Kalypsys, San Diego, CA). One ul of 1 uM (final concentration) of Retinol was added right after the compound addition by using a Flying Reagent Dispenser (FRD) (Aurora Discovery, San Diego, CA). After 6 hr incubation at 37 C and 5% CO2, 5 uL of CellTiter-Glo reagent (Promega Corporation, Madison, WI) was added to each assay plate using an FRD. Luminescence was quantified on a ViewLux plate reader (PerkinElmer, Waltham, MA) after 30 min incubation at room temperature.
# % is scaled to controls: 0 for no effect and ±100 for the full control effect.
Compound,outcome,"activity change, negative = cytotoxicity"
O=C1c2ccccc2C(=O)C1c1ccccc1,inactive,–
N#Cc1ccc(C(=O)O)cc1,inactive,–
CCCCC(CC)COCCO (stereo not given),inactive,–
CC(C)=O,inactive,–
COc1ccc(C2CNC(=O)C2)cc1OC1CCCC1 (stereo not given),inactive,–
Cc1ccc(C=O)cc1C,inactive,–
COP(=O)(OC)OC(c1ccc(Cl)cc1)P(=O)(OC)OC (stereo not given),inactive,–
CCOC(=O)CC(=O)c1ccccc1,inactive,–
CCCN1C[C@H](CSC)C[C@@H]2c3cccc4[nH]cc(c34)C[C@H]21,inactive,–
c1ccc2nccnc2c1,inactive,–
CC(=O)Nc1cccc(C)c1,inactive,–
CC(C)CCCCOC(=O)c1ccccc1C(=O)OCCCCC(C)C,inactive,–
O=C(NCCc1c[nH]c2ccccc12)c1cccnc1,inactive,–
CN(C)C(=O)CNC(=O)Cc1ccccc1,inactive,–
COCCc1ccc(OCC2CO2)cc1 (stereo not given),inactive,–
OCCC(F)(F)C(F)(F)C(F)(F)C(F)(F)C(F)(F)C(F)(F)C(F)(F)C(F)(F)F,inactive,–
COc1cc(NS(=O)(=O)c2ccc(N)cc2)nc(OC)n1,inactive,–
C#CC(C)N(C)C(=O)Nc1ccc(Cl)cc1 (stereo not given),inactive,–
O=C(Nc1ccc(Cl)c(Cl)c1)C1CC1,inactive,–
Cc1cccc(C)c1NC(=O)c1ccccc1C(=O)O,inactive,–

Compound,outcome,"activity change, negative = cytotoxicity"
O=P(O)(O)OP(=O)(O)O,inactive,–
O=C1c2ccccc2C(=O)c2cc(S(=O)(=O)O)ccc21,inactive,–
CCC(C=O)CC,inactive,–
C[Si](C)(C)C,inactive,–
COc1cc2c(cc1OC)C(=O)CC2,inactive,–
Nc1nnc(-c2cccc(Cl)c2Cl)c(N)n1,inactive,–
O=C(CS(=O)Cc1ccco1)NC/C=C\COc1cc(CN2CCCCC2)ccn1 (stereo not given),inactive,–
CCCCOC(=O)c1ccccc1,inactive,–
COC(=O)CCc1ccc(OCC(O)CNC(C)C)cc1 (stereo not given),inactive,–
CCn1ccc(NS(=O)(=O)c2ccc(N)cc2)nc1=O,inactive,–
C=Cc1ccccn1,inactive,–
Oc1cn2c(n1)Nc1ccc(Cl)c(Cl)c1C2,–,3.75% [at 19 µM] (inactive)
CCCOC(=O)C(C)O (stereo not given),inactive,–
CC(C)N(c1ccccc1)C(C)C,inactive,–
NCCS,inactive,–
COCCOCCOCCOCCO,inactive,–
C=C(C)C1CCC(C)(O)CC1 (stereo not given),inactive,–
CC(C)(C)c1nnc(NS(=O)(=O)c2ccc(N)cc2)s1,inactive,–
CC(C)=CCOC(=O)c1ccccc1,inactive,–
NC(CO)C(=O)NNCc1ccc(O)c(O)c1O (stereo not given),inactive,–
